Hits are enriched below; roughly 3.5% of the tested compounds scored in any of these assays.
FBW7 activator = human FBW7 E3 ligase activation, primary screen | AlphaScreen FBW7–phospho-cyclin E peptide binding, activator screen | normalized activity (activation), % at 26.1 µM | actives 0.13% (n = 650,000); in the data active = normalized activity above about 1.9%;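 note: purified mutant Fbw7 with reduced substrate affinity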
MITF inh = blocks human microphthalmia-associated transcription factor | O75030 | AlphaScreen MITF homodimerization, bead proximity signal | inhibition, % at 2.6 µM | actives 0.91% (n = 650,000) | AID 1259374; in the data active = inhibition above about 50%;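 note: 0% = vehicle wells with protein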
TEAD-YAP inh = TEAD-YAP interaction inhibition. HEK-TIYL cells, TEAD-Gal4/YAP UAS-luciferase luminescence. inhibition, % at 9.12 µM. actives 1.4% (n = 640,000); in the data active = inhibition above about 32%;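 note: 0% = median of test compound wells and 100% = reference inhibitor wells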
GPR151 activ = activates the human receptor GPR151; Q8TDV0; PathHunter beta-arrestin GPR151 cells, luminescence; activation, % at 11.2 µM; actives 1% (n = 650,000); AID 1508602; in the data active = activation above about 4.9%;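 note: 0% = median of compound wells and 100% = cells with positive control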
MITF confirm = confirmation of human MITF inhibitors; inhibition, % at 2.6 µM; actives 16% (n = 4,700); shares compounds with MITF inh; AlphaScreen MITF homodimerization, biotin/His-MITF beads;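 active = inhibition above a cutoff derived from the DMSO control wells, cut at about 28% in these data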;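 note: 0% = MITF dimer wells with DMSO only; inhibitors lower the bead chemiluminescence by keeping MITF from dimerizing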
AlphaScreen DR = counter-screen: compounds optically interfering with AlphaScreen; actives 6% (n = 480); shares compounds with MITF inh; AlphaScreen optical interference counterscreen, cell-free; IC50, µM; call rule not given here
AlphaScreen intf2 = AlphaScreen optical interference, counter-screen. shares compounds with MITF inh. LysRS AlphaScreen counterscreen, signal interference, triplicate. inhibition, % at 2.6 µM. actives 7.6% (n = 4,700). AID 1259376;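 active = inhibition above a cutoff derived from the DMSO control wells, cut at about 30% in these data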
GPR151 confirm = confirmation of human GPR151 activators; shares compounds with GPR151 activ; GPR151 PathHunter beta-arrestin cells, luminescence, 90 min; % of EA-reagent control over plate median; activation, % at 11.2 µM; 6,700 tested, under 10 active; AID 1508609;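 active = mean percent activation across replicates above the confirmation screen cutoff of 4.91%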
GPR119 ag = activates human GPR119 in a GPR151 counter-screen; shares compounds with GPR151 activ; GPR119 PathHunter beta-arrestin cells, luminescence, 90 min; 0 = compound-well median, 100 = enzyme-acceptor control; activation, % at 11.2 µM; actives 0.3% (n = 6,700);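 active = mean percent activation in the counterscreen above 29.09%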;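 note: counterscreen on off-target GPR119 to flag nonselective hits from the GPR151 activator screen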
Target sequence (Q8TDV5 whole entry, looked up): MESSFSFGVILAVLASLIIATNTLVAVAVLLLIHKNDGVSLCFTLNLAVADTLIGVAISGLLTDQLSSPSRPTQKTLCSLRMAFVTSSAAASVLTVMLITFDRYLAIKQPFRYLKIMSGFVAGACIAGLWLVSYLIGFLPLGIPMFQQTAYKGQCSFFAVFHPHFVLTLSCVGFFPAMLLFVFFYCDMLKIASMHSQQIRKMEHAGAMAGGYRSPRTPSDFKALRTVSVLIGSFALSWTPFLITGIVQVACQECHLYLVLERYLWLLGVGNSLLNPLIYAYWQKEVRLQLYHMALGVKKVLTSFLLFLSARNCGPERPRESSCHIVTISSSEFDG
* = called active by the depositor; · = no result given; ! = not active in a repeat.

SMILES	FBW7 activator	MITF inh	TEAD-YAP inh	GPR151 activ	MITF confirm	AlphaScreen intf2	others
C=CCN1C(=O)/C(=C\c2ccc(C)o2)C(=O)NC1=S	0	4	-6	-1	·	·
O=C(COc1ccccc1)N1CCN(Cc2cccc(F)c2)CC1	0	45	9	-1	·	·
Fc1ccc(CN2CCN(Cc3ccccc3Cl)CC2)cc1	0	70*	-12	0	11	30*
CN1CC=C(c2cc3c([nH]2)CCNC32CCN(C)CC2)CC1	0	-2	3	0	·	·
COC(=O)Cn1cc(/C=C2/C(=O)NC(=O)N(c3ccccc3)C2=O)c2ccccc21	0	7	3	0	·	·
c1ccc(CCNCc2ccncc2)cc1	0	10	-4	0	·	·
CC(C)N1CCN(Cc2ccccc2Br)CC1	0	51*	-2	2	0	-4
Fc1ccc(CNCCc2c[nH]c3ccccc23)cc1	0	19	11	0	·	·
COc1ccccc1OCC#CCN1CCCC(C)C1 (centres undefined)	0	58*	7	-2	4	10
CCOC(=O)C1=C(C)OC(N)=C(C#N)C12C(=O)N(CC(N)=O)c1ccccc12 (centres undefined)	0	-27	-2	0	·	·
CSc1ccc(CN2CCN(Cc3ccc(Cl)cc3)CC2)cc1	0	80*	7	2	11	16
Cc1cc2c(c(C(C)(C)C)c1)O[P+](=O)Oc1c(cc(C)cc1C(C)(C)C)C2	0	12	6	4	·	·
O=C(CN1CCN(C(=O)Cc2ccc(F)cc2)CC1)c1cccs1	0	24	7	-1	·	·
NP(=O)(Oc1ccc(Cl)cc1)Oc1ccc(Cl)cc1	0	16	7	6.3*	·	·	GPR151 confirm=2;GPR119 ag=10
CN1CCN(Cc2coc3ccccc3c2=O)CC1	0	51*	55*	3	1	8
O=[N+]([O-])c1ccccc1CN1CCN(Cc2ccccc2Br)CC1	0	58*	-1	-1	2	2
CCc1c(C)nc(N)nc1N1N=C1SCC(N)=O	1	14	-5	9.5*	·	·	GPR151 confirm=-1;GPR119 ag=-8
COc1ccc(/C=C/C(=O)NC(C)Cc2ccccc2)cc1 (centres undefined)	0	-3	-14	1	·	·
Oc1ccc(CN2CCN(Cc3ccccc3)CC2)cc1	0	4	-10	-1	·	·
Cc1ccc(CN2CCN(Cc3ccccc3Cl)CC2)cc1	0	59*	-8	1	-3	1
CN1CCN(Cc2ccccc2F)CC1	0	52*	9	0	1	1
COc1cccc(C(c2c(O)[nH]c(=O)[nH]c2=O)N2CCCC(C)C2)c1OC (centres undefined)	0	17	4	19*	·	·	GPR151 confirm=0;GPR119 ag=8
CN(C)[C@@H]1C(=O)C(C(N)=O)=C(O)[C@@]2(O)C(=O)C3=C(O)c4c(O)cccc4[C@@](C)(O)[C@H]3[C@H](O)[C@@H]12	0	64*	-2	7.4*!	62*	31*!	AlphaScreen DR=4.4*!;GPR151 confirm=0;GPR119 ag=0
COc1ccc(F)cc1C(=O)C1CCCN(Cc2ccc(O)cc2)C1 (centres undefined)	0	4	-5	-1	·	·
O=C(Cc1ccc(Cl)cc1)N1CCN(Cc2ccccc2)CC1	0	1	-7	2	·	·
SMILES	FBW7 activator	MITF inh	TEAD-YAP inh	GPR151 activ	MITF confirm	AlphaScreen intf2	others
N#CC(C#N)=Cc1c(Cl)nc2sccn12	0	9	2	3	·	·
Cc1c(N=Nc2c(O)[nH]c(=S)[nH]c2=O)c(=O)n(-c2ccccc2)n1C	0	92*	-9	15*	36*	100*	GPR151 confirm=1;GPR119 ag=4
O=C(CN1CCN(C(=O)COc2ccccc2F)CC1)c1cccs1	0	51*	12	2	7	20
CC(=O)Oc1cc(C)cc2oc(=O)c3c(c12)CCCC3	1	20	6	1	·	·
CCC(COC(=O)NC)NC(=O)Oc1cccc(C)c1 (centres undefined)	0	3	5	-1	·	·
CN1CCN(Cc2ccc(F)c(Br)c2)CC1	1	80*	-1	0	12	15
O=C(NCCc1cccc(Cl)c1)C(Cl)(Cl)Cl	1	4	-2	0	·	·
COc1ccc(OCC#CCN2CCNCC2)cc1	0	59*	-6	-1	-10	-5
OCCNc1c2c(nc3ccccc13)CCCC2	0	1	-9	1	·	·
O=C(COc1ccc(Br)cc1)N1CCN(CC2CC=CCC2)CC1 (centres undefined)	1	16	-1	9.7*	·	·	GPR151 confirm=0;GPR119 ag=-7
CCC(C)N1CCN(Cc2cc(OC)c(O)c(OC)c2)CC1 (centres undefined)	0	68*	-10	-2	7	25
COc1ccc(C=C2C(=O)NC(=S)NC2=O)cc1OC(=O)c1ccccc1	0	16	3	-2	·	·
Fc1cccc(CN2CCN(Cc3ccccc3Cl)CC2)c1	0	78*	-9	-1	-8	-4
COc1ccc(OC)c(CN2CCN(C(=O)COc3ccc(Br)cc3)CC2)c1	0	80*	-1	3	-13	-2
Cc1cccc(CN2CCN(Cc3ccccc3C)CC2)c1	0	64*	-6	0	-3	-4
CN1C(=O)NC(=O)/C(=C/c2ccc(-c3ccccc3[N+](=O)[O-])o2)C1=O	0	1	4	5.0*	·	·	GPR151 confirm=-1;GPR119 ag=-14
C[N+]1(C)[C@@H]2CC[C@H]1CC(OC(=O)C(CO)c1ccccc1)C2 (some centres undefined)	0	18	·	-4	·	·
Cc1cccc(NC2=NCC(C)(C)S2)c1C	1	3	-8	1	·	·
COc1ccc(O)c(CN2CCN(Cc3ccccc3Br)CC2)c1	0	50	-12	0	·	·
N/C(=N\[N+](=O)[O-])N/N=C\c1ccc(-c2ccc(O)c(C(=O)O)c2)o1	-1	75*	-8	-1	79*	11	AlphaScreen DR=>6.5
CCC(C)N1CCN(Cc2ccc(OC)c(Br)c2)CC1 (centres undefined)	0	82*	27	2	24	14
CC(=O)N1CCC(N2Cc3ccccc3-n3cccc3C2c2ccco2)CC1 (centres undefined)	0	6	-4	0	·	·
COc1ccc(CN2CCN(Cc3ccccc3)CC2)c(O)c1	0	11	-3	1	·	·
CCN1CCN(Cc2cccc(Cl)c2)CC1	0	14	7	0	·	·
O=C(Cc1ccccc1)N1CCN(Cc2ccccc2Cl)CC1	0	57*	13	1	-6	0
CCN1C[C@]2(C)CCC(OC)[C@@]34C5C[C@@H]6CC[C@@](O)(C5C(=O)O6)[C@@H](C(O)C23)[C@@H]14 (some centres undefined)	0	-15	3	-1	·	·
CCOC(=O)c1nc2ccccc2c(=O)n1-c1cc(Cl)cc(Cl)c1	0	3	7	-1	·	·

Compound activity as filed in PubChem BioAssay.
